BoNT-F LC inh – inhibitors of Botulinum neurotoxin F light chain protease. Multiplex microsphere protease cleavage assay, flow cytometry. inhibition, % at 10 µM. 360,000 compounds, 0.22% hits. AID 588497; in the data active = inhibition above about 35%, passing the limit was not always enough; inconclusive = no clear call, values can overlap the other calls; also: plate controls were buffer without enzyme for full effect and enzyme alone for no effect
SSB-PriA inh – inhibitors of Klebsiella pneumoniae PriA binding to SSB C-terminal tail; 430,000 compounds, 0.6% hits; inhibition, % at 33 µM; AlphaScreen SSBct-PriA binding, biotinylated peptide; in the data active = inhibition mostly above about 37%, no sharp cut-off; inactive = mostly below about 20%;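 also: plate controls were negative control peptide for no effect and reference peptide for full effect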
BoNT-A LC inh2 – BoNT A light chain protease inhibition | multiplex microsphere protease substrate cleavage, flow cytometry | inhibition, % at 10 µM | 360,000 compounds, 0.17% hits; also: plate controls were buffer without enzyme for full effect and enzyme alone for no effect
Bead autofluor – compound fluorescence in toxin protease inhibitor counterscreen. compound autofluorescence counterscreen, microsphere flow cytometry; stronger effect = higher value. AID 624483. fluorescence intensity (concentration not given with the values). 360,000 compounds, 3.1% hits; in the data active = fluorescence intensity above about 16000; inconclusive = no clear call, values can overlap the other calls
Anthrax LF prot – inhibitors of Bacillus anthracis lethal factor protease. P15917. multiplex microsphere protease cleavage assay, LF. inhibition, % at 10 µM. 360,000 compounds, 0.12% hits; also: plate controls were buffer without enzyme for full effect and enzyme alone for no effect
* hit, by the source's call; u = inconclusive; x = no result shown. Shown are actives, neighbours in structure and some others; about 3.1% of the full set was active somewhere. Rule as the data show it, unless noted: active = inhibition above about 30%; inconclusive = no clear call, values can overlap the other calls; inactive = below that.

SMILES | BoNT-F LC inh | SSB-PriA inh | BoNT-A LC inh2 | Bead autofluor | Anthrax LF prot
O=C(Nc1ccc2c(c1)C(=O)NC2=O)c1cccc(C(F)(F)F)c1 | -2 | -10 | -1 | 5897 | 0
Cc1cc(NC(=O)C(=O)NCCC2=CCCCC2)no1 | x | -9 | x | x | x
Cc1cc(C)n(CCNS(=O)(=O)c2ccc(N3CCCCS3(=O)=O)cc2)n1 | x | -7 | x | x | x
COC(=O)c1ccc(C)c(-n2c(N)c(C(=O)NCc3ccco3)sc2=S)c1 | x | 31 | x | x | x
CCN(CC)S(=O)(=O)c1ccc2oc(C(=O)NCCN3CCOCC3)c(C)c2c1 | -1 | 2 | -1 | 5315 | -2
COc1cccc2c1OCC/C2=N\NC(=O)COc1ccccc1C | 1 | x | 0 | 1897 | -3
Cc1ccc(CN=c2c([N+](=O)[O-])nn(-c3cccc(C)c3)n2O)cc1 | -2 | 16 | -1 | 4540 | 1
O=C(COc1ccccc1)NCC1CCCO1 (stereo unspecified) | -12 | -3 | -2 | 6856 | 0
CC(C)N(Cc1nc(-c2ccccc2)no1)C(=O)C1CCCCC1 | 0 | -15 | 0 | 23062* | -5
Cc1ccc(C(C#N)N2CCOCC2)cc1 (stereo unspecified) | 2 | -32 | 1 | 22170* | 1
COCCn1c(=NC(=O)c2ccccc2NS(=O)(=O)c2ccc(C)cc2)sc2cc(S(N)(=O)=O)ccc21 | x | 6 | x | x | x
CC(=O)NC(N)=Nc1nc2cc(C)ccc2o1 | x | 0 | x | x | x
Cc1cc(NC(=O)CS(=O)(=O)c2ccc(Cl)cc2)on1 | x | -1 | x | x | x
Cc1csc(Sc2ccc([N+](=O)[O-])cc2C(=O)OCC(=O)NC2CCCC(C)C2C)n1 (stereo unspecified) | 0 | -14 | 0 | 16483* | 0
Cc1nnc2n1N=CC=C(C(C)(C)C)S2 | -3 | -7 | -2 | 23527* | -13
COC1(CNC(=O)c2cc3ccccc3s2)CCSC1 (stereo unspecified) | x | 5 | x | x | x
COC(=O)CCC(O)=C1C(=N)CC(C)(C)CC1=O | x | -17 | x | x | x
O=C(Nc1nc(-c2ccccn2)cs1)C12CC3CC(CC(O)(C3)C1)C2 | -7 | 76* | -2 | 4586 | -2
COc1ccc(Cn2c(C)cc3c(c2=O)C(c2cccs2)C(C#N)=C(N)O3)cc1OC (stereo unspecified) | 20 | -3 | 15 | 16938* | -17
Cc1ccc(C)c(-c2csc(NC(=O)c3ccccc3Br)n2)c1 | x | 7 | x | x | x
N/C(COc1cccc(C(F)(F)F)c1)=N\NC(=O)c1cccnc1Oc1ccccc1 | 15 | x | 0 | 3389 | -2
CCc1ccc(CN2CCN(c3ncccn3)CC2)cc1 | 44* | -22 | -1 | 3994 | 8
CCCCN(C)CCNC(=O)c1c[nH]c2ccc(S(=O)(=O)N(CC)CC)cc2c1=O | 6 | -3 | 4 | 20963* | 1
Cn1c(-c2ccccn2)nn(CCNC(=O)Cn2ccc3ccccc32)c1=O | x | -11 | x | x | x
COc1ccc(OC)c(NC(=O)Nc2cccc(Cn3cccn3)c2)c1 | -2 | 5 | -1 | 21355* | -2
SMILES | BoNT-F LC inh | SSB-PriA inh | BoNT-A LC inh2 | Bead autofluor | Anthrax LF prot
O=C1CCCC2=C1C1(CCCCC1)N=C(Nc1nc3ccccc3s1)N2 | -2 | -5 | -2 | 16571* | -2
O=C(c1ccccc1F)N1CCN(c2ccc(-c3ccccn3)nn2)CC1 | x | 108* | x | x | x
Cn1c(SCC(=O)OC2CCCCC2)nnc1-c1ccc2c(c1)OCO2 | 3 | -96 | 2 | 21547* | 2
O=c1cc(-c2ccccc2)oc2ccccc12 | -7 | -12 | 0 | 5551 | -3
CCc1nnc(NC(=O)CSc2nc3ccccc3o2)s1 | 2 | -12 | 1 | 22539* | -1
Cc1cc(OC(=O)CCNC(=O)OC(C)(C)C)c2c3c(c(=O)oc2c1)CCC3 | 0 | -12 | 2 | 22958* | -2
COCCN=c1scc(-c2ccccc2)n1N=Cc1c[nH]c2ccccc12 | x | 51* | x | x | x
CCOc1ccc(C(=O)N(CCN(C)C)c2nc3c(C)cccc3s2)cc1 | x | 16 | x | x | x
COc1ccc(NC(C)=O)cc1NC(=O)CSc1nnc(-c2ccc(F)cc2)n1N | -2 | -14 | 0 | 20810* | -3
Cn1c(=O)c2c(ncn2Cc2ccc(Cl)c(Cl)c2)n(C)c1=O | 1 | -15 | u | 19612* | -8
CCOC(=O)C(Oc1ccc2c(-c3ccc(OC)cc3)cc(=O)oc2c1C)c1ccccc1 (stereo unspecified) | -4 | -7 | u | 22308* | -2
NC(=O)Cn1nnc(-c2ccc(C(F)(F)F)cc2)n1 | -10 | -21 | u | 21710* | -2
O=C(NC1CCCCC1)C1c2ccccc2OCC(=O)N1CCCN1CCOCC1 (stereo unspecified) | -2 | x | 0 | 5204 | 2
COc1ccc(-c2cc(N3CCCC(C(=O)O)C3)ncn2)cc1 (stereo unspecified) | x | -5 | x | x | x
CC1CCN(C(=O)CCCOc2cc(=O)n(C)c3ccccc23)CC1 | -1 | -1 | u | 20059* | 2
COCCN(CCOC)C(=O)Cc1csc2nc(-c3ccc(Cl)cc3)cn12 | x | -6 | x | x | x
CC12CCC(C(=O)Nc3ccccc3)(C/C1=N\O)C2(C)C (stereo unspecified) | -1 | x | -1 | 16758* | -1
Cc1cccc(C)c1NC(=O)CCN1C(=O)C2C3CCC(C3)C2C1=O (stereo unspecified) | -3 | -6 | -3 | 24501* | -2
Cc1nc(NC(=O)COC(=O)CCS(=O)(=O)c2ccccc2Cl)c(Cl)cc1Cl | -1 | -7 | u | 20461* | 2
Cc1nc2oc3c(=O)[nH]cnc3c2c2c1COC(C)(C)C2 | -7 | 5 | 0 | 4825 | -6
Cc1cc(C)cc(NC(=O)CSc2nnc(Cc3cccn3C)n2-c2ccc(F)cc2)c1 | -5 | 3 | 0 | 5446 | -6
Cc1cccc(NC(=O)c2ccc(S(=O)(=O)N3CCCC(C)C3)cc2)n1 (stereo unspecified) | x | 6 | x | x | x
O=C(CCc1ccccc1)NC(=S)Nc1ccccc1[N+](=O)[O-] | 4 | 39* | 2 | 5100 | -1
Cc1ccsc1C(=O)OCC(=O)Nc1ccc(Cl)cc1C(F)(F)F | 4 | -3 | 1 | 2801 | 1
CC(=O)NCCn1c(SCc2cc(=O)n3cc(Cl)ccc3n2)nc2ccccc2c1=O | 4 | -7 | u | 21005* | 0
SMILES | BoNT-F LC inh | SSB-PriA inh | BoNT-A LC inh2 | Bead autofluor | Anthrax LF prot
COc1ccc(C2=Nn3c(nnc3-c3ccccc3OC)SC2)cc1OC | x | 1 | x | x | x
CCC(CO)[n+]1c(C)cc(/C=C2\Sc3ccccc3N2Cc2ccccc2)cc1C (stereo unspecified) | 4 | x | 40* | 10304 | 36*
CC1CCN(c2oc(-c3ccccc3Cl)nc2C#N)CC1 | -15 | 49* | -1 | 4596 | -4
COc1ccc(C2CC(C(F)(F)F)n3nc(CO)c(Cl)c3N2)cc1OC (stereo unspecified) | -2 | 0 | 0 | 16477* | -1
O=C(CSc1nnc(-c2ccc(S(=O)(=O)N3CCCC3)cc2)o1)NCc1ccco1 | 3 | -3 | 2 | 21711* | 1
CC(C)CCNC(=O)/C(C#N)=C1\N=C(NC(=O)c2cccnc2)c2ccccc21 | x | -5 | x | x | x
O=C1NC(c2cccnc2)Nc2sc3c(c21)CCCC3 (stereo unspecified) | -6 | 4 | -1 | 10852 | 4
CCn1c2ccccc2c2cc(C3N(Cc4ccccc4)CCN3Cc3ccccc3)ccc21 | x | 4 | x | x | x
CCN(CC)CC(=O)Nc1sc(C)cc1C(=O)c1ccc(C)cc1 | u | -1 | -2 | 4200 | -5
O=C(Nn1c(-c2ccccc2)nc2ccccc2c1=O)C1CCC1 | 4 | -1 | 4 | 21456* | 1
O=c1cc[nH]c2cccc(Cc3ccccc3)c12 | -2 | -16 | -2 | 24296* | -4
COc1ccccc1C1(CNS(=O)(=O)c2cnn(C)c2)CCOCC1 | x | 3 | x | x | x
Cc1cc2cc(CNC(=O)c3ccc(F)c(F)c3)ccc2[nH]1 | x | 6 | x | x | x
